Source: PubChem BioAssay AID651610 (Broad Institute, 2012)
In all, about 360,000 compounds went through this assay and about 3,900 (1.1%) were called active.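 How the source made its calls: active means mean replicate inhibition score of at least 50 and every replicate individually at or above 50; inconclusive means only one of the two criteria met; inactive means mean below 50 and not all replicates reaching 50.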 What follows is part of a selection rich in actives, with near analogues and random picks from the rest.

Assay: inhibitors of HIV-1 Env-driven cell-cell fusion, primary screen, HeLa-JRFL effector, CEM21 target cells, luciferase (AID 651610);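 further: 0% = plate neutral controls and 100% = maraviroc near 300 nM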
Settings: active compounds read high; at 16.7 µM unless noted

inhibition, inactive:
C[C@@H]1CN([C@@H](C)CO)S(=O)(=O)c2ccc(C#C[C@@H](C)O)cc2O[C@@H]1CN(C)CC1CC1 -13.5%
NC(=O)CSc1nnc(NC(=O)c2ccc(Br)o2)s1 -7.67% [at 12.3 µM]
Cc1ccc(CC2(C)C(=O)Nc3ccc(OC(F)(F)F)cc32)cc1 (stereo not given) 10.5% [at 12.3 µM]
COc1ccccc1-c1c(C#N)c(N)nc2c1CCC2 24% [at 12.3 µM]
COc1ccc(CNCCCNCc2ccc(OC)c(OC)c2)cc1OC -12.6% [at 12.3 µM]
C[C@H](CO)N1C[C@H](C)[C@@H](CN(C)S(=O)(=O)c2cccs2)OCc2ccccc2-c2ccccc2C1=O 3.13%
Cc1noc(C)c1NC(=O)N[C@@H]1CC[C@H](CCNC(=O)C2CCC2)O[C@@H]1CO 5.86%
CCOC(=O)CNC(=O)N(C)[C@H]1C[C@H]2c3[nH]c4c(-c5ccc6c(c5)OCO6)cccc4c3CCN2C(=O)[C@H]1[C@H](C)O -112% [at 12.3 µM]
COc1ccc(CCNC(=O)CSc2nc(-c3ccc(OC)c(OC)c3)ccc2C#N)cc1 4.49% [at 12.3 µM]
Cc1noc(C)c1NC(=O)N(C)C[C@@H]1OCCCC[C@@H](C)Oc2ccc(NC(=O)C3CCCCC3)cc2C(=O)N([C@H](C)CO)C[C@@H]1C -14%
O=C(Cc1ccncc1)NCC[C@H]1CC[C@H](NC(=O)C2CC2)[C@H](CO)O1 4.94%
CCc1ccc(CN(C)Cc2nc(Cc3ccccc3)no2)nc1 9.8% [at 12.3 µM]
CCOC(=O)c1[nH]c2ccccc2c1N=C(C)N(CC)CC -0.896% [at 12.3 µM]
CN(C)c1ccc2c(c1)[C@@H]1C[C@@H](CC(=O)NCc3ccccn3)O[C@H](CO)[C@@H]1O2 6.38%
C[C@@H]1CCCCO[C@@H](CN(C)Cc2ccc(C(=O)O)cc2)[C@@H](C)CN([C@@H](C)CO)C(=O)c2cc(NC(=O)Nc3ccc(C(F)(F)F)cc3)ccc2O1 -4.94%
COc1ccc2c3c([nH]c2c1)[C@H](CO)N(C(=O)c1ccccc1)CC31CN(C(=O)Nc2cccc(F)c2)C1 12.9%
O=C(C[C@@H]1C=C[C@H](NC(=O)Nc2ccc(C(F)(F)F)cc2)[C@H](CO)O1)NCc1cccc(F)c1 9.04%
COc1ccc([C@@H]2[C@@H]3C(=O)N(C(C)(C)C)C(=O)[C@@H]3[C@]3(Cc4ccccc4)C(=O)N(c4cccc(Br)c4)C(=O)N23)cc1 33.2% [at 12.3 µM]
CC(C)c1cc(C(=O)NC2CCCCCC2)c2ccccc2n1 30.2% [at 12.3 µM]
CO[C@@H]1CN(C)C(=O)c2cc(NC(=O)C3CCOCC3)ccc2OC[C@H](C)N(C)C[C@H]1C 0.584%
C[C@@H]1NC(=O)[C@@]2(C)[C@@H](c3ccccc3)[C@H]3COc4ccccc4[C@@H]3N2C1=O 1% [at 12.3 µM]
COc1ccccc1CNc1nc(Nc2ccccc2Cl)c2sccc2n1 20.5% [at 12.3 µM]
CN1CCN(C(=O)C[C@H]2C[C@@H]3c4cc(NC(=O)Nc5ccc(C(F)(F)F)cc5)ccc4O[C@@H]3[C@H](CO)O2)CC1 7.48%
CCOC(=O)[C@]12CCC=C1N(CCC1=CCCCC1)C(=O)[C@H](CC(=O)NCc1ccc(C)o1)C2 -8.89% [at 12.3 µM]
CSCc1nnc(NC(=O)c2ccc(S(=O)(=O)N3CCCCC3C)cc2)o1 (stereo not given) -0.826% [at 12.3 µM]
C[C@H](CO)N1C[C@H](C)[C@@H](CN(C)Cc2ccc3c(c2)OCO3)Oc2c(cccc2N(C)C)C1=O -26.8%
CCn1c(=S)[nH]c2sc3c(c2c1=O)CCCCC3 -33.7% [at 12.3 µM]
CCN(CC)CCCN=Cc1c(O)n(-c2ccc(C)cc2)c(=O)c2ccccc12 -12.6% [at 12.3 µM]
COc1ccccc1S(=O)(=O)N[C@@H]1CC[C@@H](CCNC(=O)C2CCCCC2)O[C@@H]1CO -6.59%
CCOC(=O)c1c(C)[nH]c(C)c1S(=O)(=O)NCCCc1ccco1 -4.62% [at 12.3 µM]
COC(=O)[C@]1(Cc2ccccc2)N[C@H](CN(C)S(=O)(=O)c2ccc(OC(F)(F)F)cc2)[C@@H]2C(=O)N(Cc3ccccc3)C(=O)[C@@H]21 48.1% [at 12.3 µM]

inhibition, active:
O=C(Nc1nc(-c2ccc3c(c2)OCO3)cs1)c1ccncc1 71% [at 12.3 µM]
CCc1ccccc1NC(=O)CN(c1ccc(OC)cc1OC)S(=O)(=O)c1ccccc1[N+](=O)[O-] 55.2% [at 12.3 µM]
Cc1cccnc1C(NC(=O)C1CCN(Cc2ccc(Cl)c(Cl)c2)CC1)c1ccc(Cl)cc1 (stereo not given) 62.7% [at 12.3 µM]
CC(C)CN(CC(C)C)CC(O)CN(c1ccccc1)S(=O)(=O)c1ccccc1[N+](=O)[O-] (stereo not given) 65.4% [at 12.3 µM]
Clc1ccc2c(c1)C1=C(C(c3ccncc3)O2)C(c2ccc(Br)cc2)n2ncnc2N1 (stereo not given) 74.5% [at 12.3 µM]
CC1(C(=O)NCc2cccc3ccccc23)CCN1Cc1ccc(-c2ccccc2)o1 (stereo not given) 102% [at 12.3 µM]
COc1cccc(CNCCc2c[nH]c3ccccc23)c1OCc1ccccc1F 79.1% [at 12.3 µM]
COC(=O)[C@]12C[C@H](CC(=O)NCc3ccccc3)C(=O)N(CCC3=CCCCC3)C1=C[C@H](C(C)(C)C)O[C@@H]2C 67.5% [at 12.3 µM]
Cc1cc(S(=O)(=O)Nc2ccc(C(=O)NCC(c3ccco3)N3CCCC3)cc2)ccc1F (stereo not given) 57.1% [at 12.3 µM]
